Bioassay records deposited in PubChem by National Center for Advancing Translational Sciences (NCATS).
Shown are actives, neighbours in structure and some others; about 18% of the full set was active somewhere.
LDHA inh – LDHA (human) enzyme inhibition. activity change, % (values are at about 110 or 230 µM). P00338. 480,000 tested, 0.15% active. purified LDHA, NADH/diaphorase-resazurin fluorescence; hits give low values; in the data active = activity change below about -30%; inconclusive = mostly about -25% to -30%;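 note: plate controls were DMSO wells for no effect and wells without enzyme for full effect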
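Human LDH5 (2 nM) was incubated with 0.06 mM NADH and 0.2 mM pyruvate for 5 min at room temperature in Tris pH 7.4. Remaining NADH was coupled through diaphorase/resazurin, and resorufin fluorescence was read at 0 and 20 min.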
IL1B secr inh – inhibitors of inflammasome signaling (IL-1 beta secretion) | THP-1 LPS/ATP IL-1B secretion, AlphaLISA, 16 h; hits give low values | activity change, % at 57.5 µM | 360,000 tested, 4.7% active | AID 743279; in the data active = activity change below about -50%; inconclusive = mostly about -30% to -49%
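THP-1 cells pretreated 1 hr with compounds (up to 57.5 uM final), then stimulated with LPS (250 ng/mL final) plus ATP (1.25 mM final); secreted IL-1B measured by AlphaLISA after 16 hr, decreased signal indicating inhibition.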
DT40 TDP1 no CPT – qHTS for Inhibitors of human tyrosyl-DNA phosphodiesterase 1 (TDP1): qHTS in cells in absence of CPT; 420,000 tested, 15% active; DT40 Tdp1-/- hTDP1 cells, no CPT, ATP luminescence, 48 h; Potency, µM (doses to about 46.2 µM), for the others: top-dose activity change, negative = growth inhibition, most hits filed as inhibitors; AID 686978, 2013; note: potency is the fitted concentration of half-maximal effect; nearly all actives have a fitted effect of over 55% in size
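Seeded 400 DT40-hTDP1 cells/well (vehicle DMSO, no 20 nM CPT); pinned compounds; ≥48 hr at 37 °C; CellTiter-Glo luminescence as viability measure.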
VP16 counter – inhibits Gal4-VP16 luciferase reporter, ROR gamma counter-screen; Potency, µM (doses to about 53.6 µM), inactives show at the top dose activity, negative = inhibition, hits mostly inhibitors; Drosophila S2 Gal4-VP16 UAS-luciferase, luminescence, 20 h; 310,000 tested, 3.5% active;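 note: Gal4-VP16 expression switched on by copper sulfate through the metallothionein promoter; potency is the fitted concentration of half-maximal effect; nearly all actives have a fitted effect of over 50% in size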
TDP1 cell CPT – DT40-hTDP1 cell growth loss with CPT; chicken DT40 Tdp1-/-;hTDP1 cells + 20 nM CPT, ATP luminescence, 48 h; Potency, µM (top dose mostly 46.2 µM), without a hit: at the highest dose activity change, negative = growth inhibition, actives largely listed as inhibitors; 420,000 tested, 12% active; AID 686979; note: potency is the fitted concentration of half-maximal effect; nearly all actives have a fitted effect of over 55% in size
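Cell growth measured by CellTiter-Glo luminescence after a minimum 48 h, 37 C compound exposure with 20 nM CPT in Tdp1-knockout DT40 cells stably expressing hTDP1, seeded 400/well; qHTS titration format.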
RORgamma inh – ROR gamma (mouse) transcription inhibition. Drosophila S2 Gal4-RORgamma UAS-luciferase reporter, 20 h. Potency, µM (top dose mostly 53.6 µM), inactives show at the top dose activity change, negative = inhibition, actives largely listed as inhibitors. 310,000 tested, 5.4% active; note: potency is the fitted concentration of half-maximal effect; nearly all actives have a fitted effect of over 60% in size
Target sequence (P51450 whole entry, looked up, the tested form may be a part): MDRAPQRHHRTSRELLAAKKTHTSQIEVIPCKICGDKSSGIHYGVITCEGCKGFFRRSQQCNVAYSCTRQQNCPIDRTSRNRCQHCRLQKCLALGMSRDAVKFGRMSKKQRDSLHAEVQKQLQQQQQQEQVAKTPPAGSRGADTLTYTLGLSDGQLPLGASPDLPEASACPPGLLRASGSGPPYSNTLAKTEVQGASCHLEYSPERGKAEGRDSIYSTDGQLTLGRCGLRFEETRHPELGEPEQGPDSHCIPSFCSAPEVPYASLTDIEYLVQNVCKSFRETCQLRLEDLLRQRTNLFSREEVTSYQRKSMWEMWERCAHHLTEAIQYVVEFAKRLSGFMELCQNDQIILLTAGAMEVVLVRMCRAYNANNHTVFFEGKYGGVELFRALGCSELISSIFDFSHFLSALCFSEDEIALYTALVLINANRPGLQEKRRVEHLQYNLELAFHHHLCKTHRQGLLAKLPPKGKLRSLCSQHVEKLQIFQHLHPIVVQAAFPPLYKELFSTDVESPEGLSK
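Schneider cells (Drosophila), stable Gal4 DBD–ROR gamma + UAS-luc; 1 hr cmpd preincubation; Cu2+ induction 700 uM final; 20 hr ambient; luminescence.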
* hit, by the source's call; ? = inconclusive; . = not tested or not shown; [ ] = another dose, or the depositor's remark. Unless noted, calls come from the whole dose curve; as a rule, active = well fitted curve in the direction sought with a large enough effect; inconclusive = small, poorly fitted or top-dose-only effect, or another doubt; inactive = no such curve, though single readings can be large; an effect the other way counts as inactive or inconclusive. Unless noted, % is set by controls: 0 for no effect and ±100 for the full control effect.

SMILES | LDHA inh | IL1B secr inh | DT40 TDP1 no CPT | VP16 counter | TDP1 cell CPT | RORgamma inh
CC(=O)c1c(C)oc2c1cc(NS(=O)(=O)c1c(C)cc(C)cc1C)c1ccccc12 | 11.2 | . | . | . | . | .
COc1cc(/C=C(\C#N)C(=O)c2ccccc2)ccc1OCc1ccccc1 | -1.2 | . | . | . | . | .
O=C(Nc1cccs1)Nc1ccc(Br)cc1F | -0.6 | . | 20.6µM* | -17.1% | ? | 34.6%[10 µM]
COc1ccccc1CNC(=O)Cn1c(=O)oc2ccccc21 | -4.6 | . | -19.3% | . | -0.6% | .
O=C(CCN1C(=O)/C(=C/c2ccccc2Cl)SC1=S)N1CCCC1 | -6.5 | -64.1* | 6.51µM* | -13.3% | 9.2µM* | 8.91µM*
Cc1ccc(-c2cc(=O)[nH]c3ccccc23)cc1 | 1.6 | -3.5 | 7.31µM* | . | 9.2µM* | .
CC(C)c1cnc2c(c1SCC(=O)c1ccc(Cl)cc1)c(=O)n(C)c(=O)n2C | -1.2 | . | 23.1µM* | . | 18.4µM* | .
CN(C)CCNC(=O)CNC(=S)N(Cc1ccccc1)Cc1ccccc1F | -6.1 | 6.6 | 2.4% | 2.2% | 4.3% | -11.9%
O=C(c1cc(-c2ccc(F)cc2)no1)N1CCN(Cc2ccc3c(c2)OCO3)CC1 | -1.0 | -23.1 | 16.4µM* | 2.9% | ? | -2.2%
Cc1ccc(C)c(SCC(=O)Nc2nnc(-c3ccccc3)o2)c1 | 2.2 | 9.0 | ? | 5.01µM* | ? | 2µM*
CCOc1nc(SCCOc2ccc(C)cc2)nc(N(C)C)n1 | 5.6 | -4.8 | ? | -2.9% | -24.7% | -36.9%
COc1cc(C(=O)Nc2ccc3c(c2)C(=O)c2ccccc2C3=O)cc(OC)c1OC | -2.7 | -1.8 | -13.8% | 5.5% | 1.6% | 26.1%
CCCCOc1ccc(C2C(C(=O)c3ccc(C)o3)=C(O)C(=O)N2CC2CCCO2)cc1 (stereo not given) | 1.8 | -2.0 | 23.1µM* | -7.0% | ? | 31.2%
CC1CCc2sc(NC(=S)NC(=O)c3ccccc3)c(C#N)c2C1 (stereo not given) | -4.3 | 6.2 | ? | ? | -5.8% | 14.1µM*
O=C(CS(=O)(=O)c1cn(Cc2ccccc2Cl)c2ccccc12)N1CCOCC1 | 1.9 | -5.3 | -14.3% | 2.8% | -23.4% | ?
O=[N+]([O-])c1ccc(/C=C/c2ccnc3ccccc23)cc1 | 7.1 | . | 15.8µM* | . | 11.2µM* | .
COc1nc(Nc2ccc(O)cc2)nc(OC(C(F)(F)F)C(F)(F)F)n1 | 2.6 | ? | -23.6% | 5.9% | ? | 11.4%
COc1cc(/C=N/NC(=O)CNC(=O)c2ccncc2)ccc1O | -0.6 | 10.8 | 16.0% | -5.1% | 7.5% | -2.8%
CCCCSc1nc2c(c(=O)[nH]c(=O)n2C)n1CC | 1.2 | . | . | . | . | .
COc1cccc(C(=O)NCCCNC(=O)c2nc3ccccc3c(=O)[nH]2)c1 | 3.3 | . | . | . | . | .
COc1ccc2nc(SCc3csc(NC(C)=O)n3)[nH]c2c1 | -3.9 | . | . | . | . | .
CCCCOc1ccc(C(=O)Nc2cccc(C)n2)cc1 | -0.7 | 0.0 | ? | ? | ? | ?
CC(C)(Oc1ccc(Cl)cc1)C(=O)Nc1nnc2n1CCS2 | -8.0 | . | 18.4µM* | . | ? | .
CC(C)(C)c1ccc(Cn2c(=N)n(CC(O)c3ccco3)c3ccccc32)cc1 (stereo not given) | -0.9 | -67.4* | 2.59µM* | ? | 2.59µM* | ?
CCOc1ccc2nc(N(CCCN(C)C)C(=O)c3ccc(S(=O)(=O)N4CCc5ccccc5C4)cc3)sc2c1 | 0.4 | -13.6 | ? | ? | ? | 10µM*
CN(C)S(=O)(=O)c1ccc(C(=O)Nc2nnc(-c3cccs3)o2)cc1 | -0.4 | 22.5 | 23.1µM* | 1.26µM* | 13µM* | 0.631µM*
COCCCn1c(=O)/c(=C\c2ccccc2OC(C)C)s/c1=C(/C#N)C(=O)Nc1ccc(C(=O)O)cc1 | -1.9 | -4.0 | 14.6µM* | -27.0% | ? | 43.9%
CC(C)(C)c1ccc(CNCCC(=O)O)cc1 | 3.8 | . | . | . | . | .
COC(=O)c1cnn2c(C)c(Cc3c(C)cc(C)cc3C)c(C)nc12 | -0.8 | . | -19.8% | . | ? | .
